Assay results from PubChem BioAssay AID798 (PCMD, 2007).
Screen size: about 220,000 compounds; about 300 (0.14%) were called active. This is one part of a sample in which actives are shown more often than they occur.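 Rule for the calls: active = inhibition of at least 40%; inactive = inhibition below 40%.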 Where a SMILES comes first, the peptide text is derived from it. The star is where a group is joined. OPac = O=C(CO*)c1ccccc1; Bz = O=C(c1ccccc1)*

Target: Coagulation factor XI (Homo sapiens) (UniProt P03951)
Experiment: human FXIa protease inhibitors, primary screen, biochemical, 1536-well (AID 798);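 note: fluorescence of freed AMC excited at 355 nm; 0% = enzyme without compound and 100% = no enzyme blank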
Conditions: purified FXIa, Boc-Glu-Ala-Arg-AMC fluorogenic substrate; at 5 µM; active compounds read high

Chain of Coagulation factor XI (Homo sapiens) (P03951 19-387 limits assumed): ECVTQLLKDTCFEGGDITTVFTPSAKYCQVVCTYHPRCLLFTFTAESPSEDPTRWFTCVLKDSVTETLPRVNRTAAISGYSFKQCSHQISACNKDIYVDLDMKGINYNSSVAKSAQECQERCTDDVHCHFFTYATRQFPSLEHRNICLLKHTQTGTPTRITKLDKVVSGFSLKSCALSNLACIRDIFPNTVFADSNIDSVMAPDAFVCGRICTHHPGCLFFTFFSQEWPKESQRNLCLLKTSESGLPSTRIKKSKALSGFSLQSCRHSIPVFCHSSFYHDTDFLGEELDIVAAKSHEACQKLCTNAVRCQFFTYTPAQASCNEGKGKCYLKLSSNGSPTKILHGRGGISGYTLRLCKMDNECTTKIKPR
Chain of Coagulation factor XI (Homo sapiens) (P03951 388-625 limits assumed): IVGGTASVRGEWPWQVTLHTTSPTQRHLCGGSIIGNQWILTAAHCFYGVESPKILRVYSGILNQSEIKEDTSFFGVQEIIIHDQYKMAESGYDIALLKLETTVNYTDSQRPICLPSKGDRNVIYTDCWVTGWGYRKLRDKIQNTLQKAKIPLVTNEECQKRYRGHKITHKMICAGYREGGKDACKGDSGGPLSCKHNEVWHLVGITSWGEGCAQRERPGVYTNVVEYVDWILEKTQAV

inhibition, active:
CCOC(=O)COc1cc(O)c2c(=O)cc(-c3ccccc3)oc2c1 45%, COc1c(C)cc(C(=O)C2CCCN(S(=O)(=O)c3c(C)noc3C)C2)cc1C (stereo unspecified) 102%, Cc1nc2cc(NC(=O)Nc3cccc(F)c3)ccc2n1C 43.8%, COc1ccc(CN(Cc2ccc(OC)cc2)C(=O)c2cccs2)cc1 54.2%

inhibition, inactive:
Cc1cccc(NC(=O)c2ccc3ccccc3n2)n1 0.23%, CCCCCCCCn1c2c(c(=N)c3c1CCC3)CCCC2 1.52%, CCC(C)c1ccc(NC(=S)NCc2ccccn2)cc1 (stereo unspecified) -2.96%, C/C(Cc1ccccc1)=N\NC(=O)CNC(=O)c1ccc2c(c1)OCCO2 -2.1%, O=C(NCc1ccccc1Cl)NC(=O)c1csc([N+](=O)[O-])c1 -0.45%, Cc1ccc(NN=C2C(=O)OC(C)(C)OC2=O)c(C)c1 -3.38%, O=C(NC(=O)c1cc(OCC(F)(F)F)ccc1OCC(F)(F)F)Nc1ccccc1 10.4%, Cc1nc(N)sc1N=Nc1c(C)n(C)n(-c2ccccc2)c1=O 1.75%, C#CCOCCOCCOCCNc1nc(N2CCN(C(=O)[C@H](CCC(=O)O)n3cc(C(N)CO)nn3)CC2)nc(N2CCN(C(=O)[C@H](CCCCN)n3cc(C(N)CC(C)C)nn3)CC2)n1 (stereo partly specified) 0.58%, COc1ccc(OC)c(C(=O)c2ccc(C(=O)N3CCN(Cc4csc(C)n4)CC3)cc2)c1 1.41%, COc1cccc(N2C(=O)CC(N3CCc4ccccc4C3)C2=O)c1 (stereo unspecified) -2.99%, COc1ccc(SC[C@H](Cc2ccccc2)N2CCN(CCc3ccccc3)CCC2=O)cc1 0.67%, C=CC(COCc1ccccc1)N(Cc1ccccc1)S(=O)(=O)c1ccccc1Br (stereo unspecified) -5.35%, CCCCCC(=O)Nc1ccc(S(=O)(=O)Nc2ccc(Cl)nn2)cc1 -12.1%, NC(=O)C1CCN(C(=O)COc2cccc3cccnc23)CC1 0.03%, CC1=C(C(=O)N(C)C)C(c2ccccc2OC(F)F)NC(=O)N1 (stereo unspecified) 0.62%, COc1ccc(CN(C(=O)c2cccs2)c2nccs2)cc1OC 0.51%, COc1nc(NC2CCCCC2)nc(N2CCCCCC2)n1 5.12%, COC(=O)c1sccc1NN1C(=O)c2ccccc2C1=O 0.85%, C#CCNc1ccc(C(=O)OCC)cc1 0.47%, CCOC(=O)c1ccccc1NC(=S)N1CCC(C(N)=O)CC1 -1.65%, CCc1ccc(S(=O)(=O)Nc2ccc(C)c(NS(C)(=O)=O)c2)cc1 1.46%, COC(=O)c1cc(C(=O)OCC(=O)Nc2cc(C)on2)cc([N+](=O)[O-])c1 -14.4%, CC(C(=O)NCC1CCCCC1)N(C)Cc1cccc(Cl)c1 (stereo unspecified) 0.53%, CCOc1ccc(S(=O)(=O)Nc2nccs2)cc1 0.82%, COCCN(CCOC)c1nc(N)c2c(N)nc3c(c2c1C#N)CC(=O)N3Cc1ccc(Cl)cc1 -10.3%, Cc1c(NC(=O)C(=O)N/N=C/c2cccs2)c(=O)n(-c2ccccc2)n1C -2.28%, COc1ccccc1CN(C)c1nnnn1-c1ccccc1 -0.22%, COCCNC(=O)C(c1ccc(O)cc1)N(C(=O)CCC(=O)Nc1nccs1)c1ccc(C)cc1 (stereo unspecified) 1.25%, NS(=O)(=O)c1ccc(CCNC(=O)NC2CCCCC2)cc1 3.22%, COC(=O)Cc1[nH]n(-c2nc3ccccc3s2)c(=O)c1C(C)=Nc1ccc(OC)cc1 2.75%, O=C(Nc1cccc(CCc2ccccn2)c1)c1ccc(Cl)cc1 14.3%, C[N+]1(CC(O)COc2ccccc2)CCN(C(=O)c2ccc([N+](=O)[O-])cc2)CC1 (stereo unspecified) 0.51%, O=C1N/C(=C/c2cccn2-c2ccccc2)C(=O)N1c1cccc(Cl)c1 -9.57%, O=C(NCc1cccs1)c1cc(-c2ccccn2)nc2ccc(Br)cc12 -1.15%, O=C(COc1ccc(Cl)cc1[N+](=O)[O-])N1CCCCC1 -5.02%, COc1cccc(/C=C/C(=O)Nc2ccc3c(c2)OCCO3)c1 -8.27%, C=CCNC(=O)c1ccc2c3n(nc2c1)-c1ccc(C)cc1CO3 0.43%, CCOC(=O)C1=C(C)N=C2c3ccccc3C(=O)C2C1c1ccc(Br)cc1 (stereo unspecified) 5.54%, Cc1nc(N2CCOCC2)sc1C(=O)NN -11.6%, O=C(Cn1cc(C(F)(F)F)ccc1=O)N/N=C/c1ccc(Cl)cc1Cl 6.17%, O=C(O)CCN=C1CCc2ccccc2N1 -7.58%, NC(=O)COC(=O)c1cc(S(=O)(=O)N2CCN(c3ccccc3)CC2)ccc1Cl -1.04%, Cc1ccc(C(=O)Cn2cc([N+](=O)[O-])nc2C)cc1 2.54%, Nc1[nH]c(=S)nc2nc(-c3ccccc3)c(-c3ccccc3)nc12 4.09%, Cc1cccc(Cn2cnc3c(N)c(C)c(C)cc32)c1 -1.66%, COc1ccc(CNC(=O)COC(=O)/C=C/c2ccc(S(=O)(=O)N3CCOCC3)cc2)cc1 -3.11%, COc1ccc(OCC(=O)N2CCN(C(=O)c3cccs3)CC2)cc1 -3.87%, NC(=O)Cn1nc([N+](=O)[O-])nc1Oc1ccc(Br)cc1 0.41%, Cc1nc2cc(NC(=O)NC3CC3)ccc2n1C -5.28%, Cc1ccccc1Cn1c2ccccc2c2cnn(CC(=O)NCc3ccco3)c(=O)c21 -0.28%, Cc1cccc(N2CCN(Cc3nc(C4CC4)no3)CC2)n1 -4.4%, O=C(Nc1ccc(Cl)cc1)Nc1ccc(Oc2cccnc2)nc1 -6.3%, COc1ccccc1NC(=O)c1cc(Cl)nc2ccccc12 -7.34%, O=C(CNCc1ccc(F)cc1)Nc1ccccc1-c1ccccc1 5.85%, COc1ccc(CCNC(=O)CSc2nc(-c3ccc(OC)c(OC)c3)ccc2C#N)cc1 -0.12%, CC(C)(C)NC(=O)C(=O)NN=C1CCCCCCC1 -1.87%, C/C(Cc1ccccc1)=N\NC(=O)CNC(=O)c1cccc(Br)c1 9.13%, CCOC(=O)N1CCN(Cc2nc3ccc([N+](=O)[O-])cc3c(=O)n2-c2cccc(OC)c2)CC1 -1.56%, Cc1c(C(=O)NC(=S)NCc2cccnc2)oc2ccccc12 -1.74%, CCOc1cc(CN2CCN(C(=O)CC(C)C)CC2)ccc1OC -13.4%, O=C(CSc1ncn[nH]1)Nc1nc(-c2cccc([N+](=O)[O-])c2)cs1 -0.78%, O=c1[nH]c(CN2CCOCC2)nc2scc(-c3ccccc3)c12 -11.5%, N#Cc1ccccc1NC(=O)COc1c(Br)cc(Br)c2cccnc12 0.52%, Cc1cc(NC(=O)c2cccc(N3C(=O)CCC3=O)c2)no1 7.9%, C/C=C(/C)C(=O)O[C@@H]1c2cc3c(c4c2[C@@]2(CO4)C(=O)C(OC)=C(OC)C=C2C[C@@H](C)[C@H]1C)OCO3 0.96%, COc1ccccc1OCC(=O)OCn1c(SC)nnc(C)c1=O 5.82%, COc1ccc(CN2C(=O)CC(Cc3ccc(C)cc3)C2=O)cc1OC (stereo unspecified) 16.3%, O=C(Nc1ccc(F)c([N+](=O)[O-])c1)C1CC(=O)N(Cc2ccccc2)C1 (stereo unspecified) -2.12%, O=C(O)c1ccccc1OCc1ccccc1Cl 1.64%, CN(C)/N=C/c1cc(Cl)cc([N+](=O)[O-])c1O 2.99%, O=C(CCS(=O)(=O)Cc1ccccc1)Nc1ccc2c(c1)OCCO2 -6.9%, O=S(=O)(NC(=S)Nc1ccccc1)c1ccc(F)cc1 4.03%, Nc1c(C(=O)O)cnn1-c1ccccc1 15.5%, O=C(CSc1nnnn1-c1ccc(O)cc1)N1N=C(c2ccc3ccccc3c2)CC1c1ccccc1 (stereo unspecified) 8.65%, CCOC(=O)COc1cc(OCC(=O)OCC)c2c(=O)cc(-c3ccccc3)oc2c1 -3.59%, Cc1cccc2c1N(CCOc1ccccc1)C(=O)C2=O 1.94%, COC(=O)c1c(NC(=O)CCCC(=O)O)sc2c1CCCCC2 -0.58%, CCc1ccc(Oc2coc3cc(OC(=O)c4cc5ccccc5oc4=O)ccc3c2=O)cc1 -3.61%, CCC(C(=O)Nc1ccc2c(c1)OCCO2)c1ccccc1 (stereo unspecified) -1.53%, Cc1c(Cl)cccc1NC(=O)Nc1ccc(C(=O)N2CCCC2)cc1 18.9%, COCCn1c(N)c(N(Cc2ccccc2)C(=O)C2CCCCC2)c(=O)[nH]c1=O -2.52%, CC(NC(=S)Nc1ccccc1)C1COc2ccccc2O1 (stereo unspecified) 3.5%, C/C(=N/O)c1ccc(N2C(=O)C3C4C=CC(C3C2=O)C2C3C(=O)N(c5ccc(/C(C)=N/O)cc5)C(=O)C3C42)cc1 (stereo unspecified) -1.59%, O=C(N/N=C/c1cc2c(cc1Br)OCO2)C1COc2ccccc2O1 (stereo unspecified) -10.7%, CCOc1ccc(Br)cc1S(=O)(=O)N1CCC(C(=O)O)CC1 -8.82%, Cc1noc(C)c1S(=O)(=O)N1CCCC(C(=O)Nc2nccs2)C1 (stereo unspecified) 1.07%, CN(CCc1ccccn1)C(=O)CCC1CCCN(Cc2ccccc2OC(F)F)C1 (stereo unspecified) -3.18%, CCN=c1sc(C(=O)Nc2ccccc2)c(C)n1CC -2.02%, FC(F)(F)c1cccc(-c2nc(COc3ccc(Cl)cc3Cl)no2)c1 2.41%, O=C(CNC(=O)c1ccccc1)NCC(=O)OCC(=O)c1ccccc1 (Bz-Gly-Gly-OPac) -1.35%, O=C(NCc1cccnc1)Nc1cccc(NC(=O)NCc2cccnc2)c1F -0.25%
